Laboratory results reported in PubChem BioAssay AID1159580 (chemical genetic matrix, 2015).
Several values for one entry are separate records, joined by “and”; a condition that tells them apart may be missing. Identical values can stand only once. Screen size: about 5,500 compounds; about 2,000 (36%) were called active. About 18% were inconclusive and are not listed. Cut-off read from the data, not from the text of the source: active = normalized growth mostly below about 0.91 (no sharp cut-off); inconclusive = no clear call, values can overlap the other calls; inactive = mostly above about 0.92. The list shows a part of the results.

Test: chemical genetic growth profiling, strain panel (AID 1159580);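 note: tested at 20 µM; growth read once vehicle control cultures reached saturation at 30 °C; 1 = growth at the plate median or of vehicle wells; lower values mean less growth of the strain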
Details: S. cerevisiae deletion strains, growth OD
[1] = locus YAL013W, strain DEP1, stronger effect = lower value
[2] = locus YAL040C, strain CLN3, stronger effect = lower value
[3] = locus YDR363W, strain ESC2, stronger effect = lower value
[4] = locus YER002W, strain NOP16, stronger effect = lower value
[5] = locus YNL153C, strain GIM3, stronger effect = lower value
[6] = locus YNL175C, strain NOP13, stronger effect = lower value
[7] = locus YNL197C, strain WHI3, stronger effect = lower value
[8] = locus YNL224C, strain SQS1, stronger effect = lower value
[9] = locus YOR083W, strain WHI5 (second series), stronger effect = lower value
[10] = locus YPL055C, strain LGE1, stronger effect = lower value
[11] = locus YGR078C, strain PAC10, stronger effect = lower value

Measured: normalized growth

O=C(O)CN(CCN(CC(=O)O)CC(=O)O)CCN(CC(=O)O)CC(=O)O
active: [1] 0.278 | [3] 0.194 | [10] 0.198
inactive: [2] 1.03 | [4] 1.01 | [5] 1.16 | [6] 1.01 | [7] 1.02 | [8] 1 | [9] 1.07

O=C(O)CN(CCN(CC(=O)O)CC(=O)O)CC(=O)O
active: locus YDL101C, strain DUN1, stronger effect = lower value 0.889 | locus YDL185W, strain tfp1, stronger effect = lower value 0.282 | locus YDL192W, strain arf1, stronger effect = lower value 0.826 | locus YDR318W, strain mcm21, stronger effect = lower value 0.817 | locus YDR502C, strain sam2, stronger effect = lower value 0.769 | locus YGL086W, strain mad1, stronger effect = lower value 0.79 | locus YGL248W, strain PDE1, stronger effect = lower value 0.826 | [11] 0.82 | locus YGR135W, strain pre9, stronger effect = lower value 0.819 | locus YGR229C, strain SMI1, stronger effect = lower value 0.774 | locus YHR129C, strain ARP1, stronger effect = lower value 0.87 | locus YHR200W, strain rpn10, stronger effect = lower value 0.893 | locus YIL073C, strain SPO22, stronger effect = lower value 1.99 [resistant] | locus YJL187C, strain SWE1 (second series), stronger effect = lower value 0.861 | locus YKR001C, strain vps1, stronger effect = lower value 0.769 | locus YLR058C, strain SHM2, stronger effect = lower value 0.863 | locus YLR268W, strain sec22, stronger effect = lower value 0.801 | locus YLR418C, strain cdc73, stronger effect = lower value 0.764 | locus YMR223W, strain ubp8, stronger effect = lower value 0.793 | locus YNL067W, strain RPL9B, stronger effect = lower value 0.813 | [5] 0.834 | locus YNL233W, strain BNI4, stronger effect = lower value 0.847 | locus YOR136W, strain idh2, stronger effect = lower value 0.909 | locus YOR184W, strain ser1, stronger effect = lower value 0.699 | locus YPR167C, strain met16, stronger effect = lower value 0.902 | strain wtn01, stronger effect = lower value 0.816
inactive: locus YBR021W, strain FUR4, stronger effect = lower value 1.04 | locus YBR229C, strain ROT2, stronger effect = lower value 0.995 | locus YCL029C, strain bik1, stronger effect = lower value 0.958 | locus YDL035C, strain GPR1, stronger effect = lower value 0.869 | locus YDL074C, strain BRE1, stronger effect = lower value 0.885 | locus YDR101C, strain arx1, stronger effect = lower value 0.989 | locus YDR162C, strain NBP2, stronger effect = lower value 0.918 | locus YDR388W, stronger effect = lower value 1.02 | locus YEL061C, strain CIN8, stronger effect = lower value 0.934 | locus YER110C, stronger effect = lower value 0.938 | locus YER155C, strain BEM2, stronger effect = lower value 1.01 | locus YER167W, strain BCK2, stronger effect = lower value 0.936 | locus YGL078C, strain dbp3, stronger effect = lower value 0.985 | locus YGR252W, strain gcn5, stronger effect = lower value 0.994 | locus YHR030C, strain SLT2, stronger effect = lower value 0.97 and 0.976 | locus YHR079C, strain IRE1 (second series), stronger effect = lower value 0.991 | locus YHR079C, strain IRE1, stronger effect = lower value 0.934 | locus YHR094C, strain hxt1, stronger effect = lower value 0.994 | locus YIL066C, strain RNR3, stronger effect = lower value 0.925 | locus YIL125W, strain kgd1, stronger effect = lower value 1.01 | locus YIR030C, strain dcg1, stronger effect = lower value 0.96 | locus YJL095W, strain BCK1, stronger effect = lower value 0.849 and 0.971 | locus YJL134W, strain LCB3, stronger effect = lower value 0.972 | locus YJL168C, strain set2, stronger effect = lower value 0.989 | locus YJR043C, strain POL32, stronger effect = lower value 0.891 | locus YJR066W, strain TOR1, stronger effect = lower value 0.888 | locus YKL009W, strain mrt4, stronger effect = lower value 0.97 | locus YKL068W, stronger effect = lower value 0.996 | locus YKL085W, strain MDH1 (second series), stronger effect = lower value 1.03 | locus YKL085W, strain MDH1, stronger effect = lower value 1.03 | locus YKL190W, strain CNB1, stronger effect = lower value 0.94 | locus YLR039C, strain RIC1, stronger effect = lower value 0.914 | locus YLR102C, strain apc9, stronger effect = lower value 0.995 | locus YLR113W, strain HOG1, stronger effect = lower value 1.09 | locus YLR262C, strain YPT6, stronger effect = lower value 0.827 | locus YLR330W, strain CHS5, stronger effect = lower value 0.944 | locus YLR342W, strain FKS1 (second series), stronger effect = lower value 0.871 | locus YLR371W, strain rom2, stronger effect = lower value 0.984 | locus YML016C, strain PPZ1, stronger effect = lower value 0.934 | locus YML032C, strain rad52, stronger effect = lower value 0.937 | locus YML124C, strain tub3, stronger effect = lower value 0.979 | locus YMR078C, strain ctf18, stronger effect = lower value 0.99 | locus YMR307W, strain GAS1, stronger effect = lower value 0.928 | locus YNL183C, strain NPR1, stronger effect = lower value 0.973 | locus YNL250W, strain rad50, stronger effect = lower value 1.01 | locus YNL271C, strain bni1, stronger effect = lower value 0.982 | locus YNL298W, strain CLA4, stronger effect = lower value 0.99 | locus YNL307C, strain MCK1, stronger effect = lower value 0.991 | locus YNR052C, strain pop2, stronger effect = lower value 0.953 | locus YOL006C, strain TOP1, stronger effect = lower value 1.23 | locus YOL012C, strain htz1 0.486 | locus YOL147C, strain pex11, stronger effect = lower value 0.983 | locus YOR061W, strain CKA2, stronger effect = lower value 0.913 | locus YOR069W, strain VPS5, stronger effect = lower value 0.947 | locus YOR144C, strain elg1, stronger effect = lower value 0.976 | locus YOR231W, strain MKK1, stronger effect = lower value 0.92 | locus YOR316C, strain cot1, stronger effect = lower value 0.979 | locus YPL256C, strain CLN2, stronger effect = lower value 1.07 | locus YPR119W, strain clb2, stronger effect = lower value 0.992 | locus YPR141C, strain kar3, stronger effect = lower value 0.992 | locus YPR163C, strain tif3, stronger effect = lower value 0.99

O=C(O)CN(CCOCCOCCN(CC(=O)O)CC(=O)O)CC(=O)O
inactive: [1] 1.03 | [2] 0.99 | locus YCL061C, strain MRC1 (second series), stronger effect = lower value 1 | [3] 1 | [4] 0.996 | [11] 1.01 | locus YMR263W, strain SAP30, stronger effect = lower value 1 | [6] 0.996 | [7] 1 | [8] 0.992 | locus YNL322C, strain KRE1, stronger effect = lower value 1.02 | [9] 1.01 | [10] 1.06
